Measured values: the supplement of paper PMC4206467

The compounds below were run on Perkinsus marinus PRA240 (assay: ATP content (proliferation) relative to DMSO control; higher = more parasite growth (less inhibition)). Conditions: 20 µM; 4 days.
Description: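 Perkinsus marinus PRA240 trophozoites (2-5x10^6 cells/ml, 100 µl, 96-well) were exposed once to MMV Malaria Box compounds at 20 µM (0.1% DMSO) in triplicate. ATP content (ATPlite bioluminescence) was read at day 4 post-exposure and normalised to DMSO + cells control wells (100% activity). Compounds were identified by joining plate and well to the Malaria Box list.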

Row | Compound | ATP content [%]
1 | Oc1ccc(Br)cc1CN1CCN(Cc2ccc(Cl)cc2)CC1 | 129
2 | CCCCCCc1cc(O)c2c3c(c(=O)oc2c1)CCC(C)C3 (stereo not given) | 33.1
3 | COc1cc(CNCCc2ccc(Cl)cc2)cc(OC)c1O | 130
4 | O=C(CCc1ccco1)NC1CCN(CC2(c3ccc(Cl)cc3)CCC2)CC1 | 103
5 | CCOc1c(Cl)cc(CNC(C)C(O)c2ccccc2)cc1OC (stereo not given) | 75.7
6 | COc1ccc(CN2CCN(Cc3ccccc3)CC2)c(O)c1 | 194
7 | CCOc1cc(CNC(C)C(O)c2ccccc2)cc(Cl)c1OCC (stereo not given) | 120
8 | Oc1ccc(C(=C(Cl)Cl)c2ccc(O)cc2)cc1 | 137
9 | Oc1ccc(Br)cc1CN1CCN(Cc2cccc(F)c2)CC1 | 95.2
10 | CN(N=O)C1=C(NC2CCCCC2)C(=O)c2ccccc2C1=O | 45.9
